eIF4H FP inh – human eIF4H binding inhibitors, primary screen, translation initiation inhibitor project, biochemical, uHTS, fluorescence polarization | Eukaryotic translation initiation factor 4H (Homo sapiens), Q15056 | eIF4H fluorescence polarization binding assay | inhibition, % at 35 µM | 290,000 tested, 0.94% active | AID 2012, 2009;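 note: calls also rest on retests at 20 µM and on dose response follow-up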
MLLE-PAM2 inh – inhibitors of PABP1 MLLE–PAM2 peptide binding, primary screen, biochemical, fluorescence polarization, FITC-PAM2, GST-MLLE | 360,000 tested, 0.36% active | Polyadenylate-binding protein 1 (Homo sapiens), P11940 | inhibition, % at 20 µM | AID 588489, 2011; in the data active = inhibition above about 35%, passing the limit was not always enough
Target sequence (P11940 whole entry, looked up): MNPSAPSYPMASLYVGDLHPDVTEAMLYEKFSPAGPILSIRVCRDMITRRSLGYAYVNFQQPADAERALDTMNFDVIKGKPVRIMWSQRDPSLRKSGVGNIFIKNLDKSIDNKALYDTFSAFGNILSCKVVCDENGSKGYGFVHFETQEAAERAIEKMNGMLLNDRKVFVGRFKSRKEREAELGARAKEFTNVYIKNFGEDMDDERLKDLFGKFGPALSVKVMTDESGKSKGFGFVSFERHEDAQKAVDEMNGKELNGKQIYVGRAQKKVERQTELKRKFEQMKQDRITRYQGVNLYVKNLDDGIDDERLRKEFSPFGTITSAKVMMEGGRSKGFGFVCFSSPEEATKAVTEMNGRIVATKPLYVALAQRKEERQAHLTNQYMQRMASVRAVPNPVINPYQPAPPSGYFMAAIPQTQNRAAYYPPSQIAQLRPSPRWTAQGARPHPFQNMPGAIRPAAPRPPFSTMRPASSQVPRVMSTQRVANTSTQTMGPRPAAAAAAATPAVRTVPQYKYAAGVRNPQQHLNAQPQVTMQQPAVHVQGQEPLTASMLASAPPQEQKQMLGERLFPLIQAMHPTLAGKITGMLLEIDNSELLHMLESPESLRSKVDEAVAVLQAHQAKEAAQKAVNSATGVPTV
eIF4E 4G PPI – eIF4E–eIF4G protein interaction inhibitors, primary screen, biochemical, uHTS, TR-FRET, eIF4GI fragment | Eukaryotic translation initiation factor 4E (Mus musculus) + Eukaryotic translation … | TR-FRET eIF4E-eIF4GI(517-606) binding, 2 h | inhibition, % at 21.7 µM | 220,000 tested, 0.37% active | AID 782, 2007;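 active = inhibition above about 30%, limit read from the data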
EBV gp42 inh – Epstein-Barr virus gp42 inhibitors, primary screen, biochemical, uHTS, fluorescence polarization; AID 1085, 2008; 220,000 tested, 0.42% active; inhibition, % (tested at 21.74 µM); Fluorescence polarization binding assay, mP read-out; in the data active = inhibition above about 50%
PABP polyA inh – PABP poly(A) RNA binding inhibitors, primary screen, biochemical, fluorescence polarization, uHTS; AID 2014, 2009; calls only at 35 µM; Polyadenylate-binding protein 1 (Homo sapiens), P11940; 290,000 tested, 1% active;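 note: calls also rest on retests at 20 µM and on dose response follow-up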
Numbers stand for hits; i = inactive; ? = inconclusive; nt = no result given; + = active, no number; [ ] = dose if it differs, or a comment. A selection: hits, their analogues and other compounds. The true share with any hit is near 1.7%. Unless noted, the rule behind the calls is not given here.

SMILES	eIF4H FP inh	MLLE-PAM2 inh	eIF4E 4G PPI	EBV gp42 inh	PABP polyA inh
O=C(/C=C/c1ccccc1)Oc1ccc(C(=S)N2CCOCC2)cc1	i	i	i	i	i
CCOC(=O)Cc1cc(=O)c2c(=O)n(-c3ccccc3)[nH]c2[nH]1	6.0	i	i	i	+
CCCS(=O)(=O)NC(=O)C1(C)CCN(C(=O)c2ccccc2OC)C1 (configuration not stated)	nt	i	nt	nt	nt
CC1=NN2C(=N)/C(=C\c3ccc(SCc4ccccc4)o3)C(=O)N=C2S1	?	i	nt	i	+
CC(=O)c1ccc(NC(=O)c2noc3c2CCC3)cc1	i	i	i	i	i
CN1CCN(CC(=O)Nc2sc3c(c2C(=O)Nc2ccccc2)CCCC3)CC1	i	i	nt	nt	+
Nc1nc2c(s1)CCc1c-2cnn1-c1ccccc1	i	i	39.4	i	i
O=C(NNC(=O)c1ccccc1F)c1ccc2nc[nH]c2c1	i	i	nt	nt	i
CCOC(=O)c1c(-c2ccccc2)csc1NC(=O)CSc1ccccc1	i	i	i	i	i
CCCNC(=O)c1ccc2c(=O)c(O)c(-c3ccc(F)cc3)[nH]c2c1	i	i	97.8	i	i
O=c1cc(CO)oc(C(Nc2ccccn2)c2ccc(F)cc2)c1O (configuration not stated)	i	i	i	i	i
Cc1onc(-c2c(F)cccc2Cl)c1C(=O)NC(=S)NC1CCS(=O)(=O)C1 (configuration not stated)	i	47	i	i	i
C1N2CN3CN1CN(C2)C3	nt	i	nt	nt	nt
O=C(Nc1cccc2ccccc12)c1ccc(Br)o1	i	i	47	i	i
Cc1ccc(CC(=O)Nc2ccc(C(=O)N3CCOCC3)cc2)cc1	i	i	nt	nt	i
CCCCn1nc(-c2ccccc2)c2nc3ccccc3nc21	?	nt	i	154	?
Cc1ccc(/C(N)=N/OC(=O)CSc2ccccc2)cc1	i	i	i	i	i
C=CCn1c(=O)/c(=C\c2ccccn2)s/c1=C(/C#N)C(=O)NCC1CCCO1 (configuration not stated)	?	i	i	i	i
COc1cccc(CSc2nc(N)cc(N)n2)c1	i	i	nt	nt	i
Cn1c(=O)n(C)c2cc([N+](=O)[O-])c(N3CCN(C(=O)c4cccc(F)c4)CC3)cc21	i	i	i	i	i
O=C(/C=C/c1ccco1)Oc1ccc(C(=S)N2CCOCC2)cc1	97	i	i	i	+
Cc1cc(C)nc(N/N=C/c2cc3c(cc2[N+](=O)[O-])OCO3)n1	55	i	i	i	+
COc1cccc(CNC(=O)COC(=O)c2cc([N+](=O)[O-])ccc2N2CCCC2)c1	nt	i	nt	nt	nt
C/C=C(\C)C(=O)Nc1cccc(C2=NOC3(C2)C[C@@H](C(N)=O)N(C(=O)c2ccccc2C(=O)c2ccccc2)C3)c1 (some centres not stated)	i	i	i	i	i
OCCC1CN(Cc2cccc3nccnc23)CCN1Cc1ccc(F)cc1 (configuration not stated)	i	i	i	i	i
SMILES	eIF4H FP inh	MLLE-PAM2 inh	eIF4E 4G PPI	EBV gp42 inh	PABP polyA inh
C(=C\c1ccccc1)/CN1CCN(C(c2cc3ccccc3o2)c2nnnn2Cc2ccccc2)CC1 (configuration not stated)	nt	i	nt	nt	nt
CC(=O)Nc1ccc(N=Cc2c(O)c(C(=O)Nc3ccccc3)cc3ccccc23)cc1	?	nt	30.0	135.9	i
CCc1nccn1S(=O)(=O)c1ccccc1[N+](=O)[O-]	i	i	nt	nt	i
COC(=O)c1c(NC(=O)C2C3CCC(O3)C2C(=O)O)sc2c1CCCCCC2 (configuration not stated)	i	i	i	i	i
Cc1nc2c(cc1N)nc(C)n2Cc1ccccc1	i	i	nt	nt	i
CCOC(=O)Nc1c(Cl)n(C)c(=O)n(C)c1=O	i	i	i	i	i
CCOC(=O)c1c(NC(=O)COC(=O)Cn2cnc3c2c(=O)n(C)c(=O)n3C)sc(C)c1CC	nt	i	nt	nt	nt
Cc1cccc(OCC(=O)N2CCOCC2)c1	8.3	i	i	i	+
CCc1ccc(C(=O)CSc2ncn[nH]2)cc1	i	i	32	i	i
O=[N+]([O-])c1cc(/C=N/Nc2nc3ccccc3[nH]2)c(O)cc1O	80.5	nt	i	i	+
